In the supplement of paper PMC12350171:
Structures can show the parent of a compound that is named as a salt. Unmarked numbers belong to inactive results.

Key:
Conditions in all cases: 20 µM
[1] = test system: Salmonella enterica typhimurium; assay: growth AUC normalised to DMSO control (fraction of control); higher = less growth inhibition, active = hit call of the paper
How it was run: (§1)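 After two anaerobic passages, pathogens were added at a starting OD578 of 0.01 to pre-reduced mGAM plates holding compound at 20 μM with 1% DMSO; hemin and NAD were supplemented for Haemophilus parainfluenzae. Sealed with breathable membranes, plates were read at OD578 hourly for 24 h, in three biological replicates. The trapezoidal rule, applied up to the exponential-to-stationary transition, gave the growth-curve AUC, which was normalised to DMSO controls on the same plate.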

[2] = test system: Shigella flexneri; assay: as above
How it was run: as §1

[3] = test system: Vibrio cholerae; assay: as above
How it was run: as §1

[4] = test system: Yersinia pseudotuberculosis; assay: as above
How it was run: as §1

[5] = test system: P. vulgatus RND KO; assay: growth AUC normalised to DMSO control (median) (fraction of control); higher = less growth inhibition, active = hit call of the paper
How it was run: (§2)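 After two overnight anaerobic passages, strains were inoculated at OD578 0.01 into mGAM in 96-well plates containing approved-drug library compounds at 20 μM and 1% DMSO. Growth was followed by reading OD578 hourly for 24 h within an anaerobic incubator. Area under the curve, taken by the trapezoidal rule up to the start of stationary phase, was normalised to same-plate vehicle wells, and the median of three biological replicates is listed.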

[6] = test system: P. vulgatus WT; assay: as above
How it was run: as §2

[7] = test system: S. enterica typhimurium WT; assay: as above
How it was run: as §2

[8] = test system: S. enterica typhimurium tolC KO; assay: as above
How it was run: as §2
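Throughout, for growth AUC normalised to DMSO control (median): active when median AUC fell below 0.1.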

| SMILES | growth AUC normalised to DMSO control [1] | growth AUC normalised to DMSO control [2] | growth AUC normalised to DMSO control [3] | growth AUC normalised to DMSO control [4] | growth AUC normalised to DMSO control [5] | growth AUC normalised to DMSO control [6] | growth AUC normalised to DMSO control [7] | growth AUC normalised to DMSO control [8] |
| --- | --- | --- | --- | --- | --- | --- | --- | --- |
| O=c1n(CCCN2CCN(c3cccc(Cl)c3)CC2)nc2ccccn12 [Trazodone hydrochloride] | 0.992 | 0.991 | 0.957 | 0.984 | 0.993 | 1.01 | 1 | 0.964 |
| N#Cc1ccc(C(c2ccc(C#N)cc2)n2cncn2)cc1 [Letrozole] | 1.01 | 1 | 0.989 | 0.999 | 1.01 | 1.01 | 1.01 | 1 |
| CCOc1cc(CC(=O)N[C@@H](CC(C)C)c2ccccc2N2CCCCC2)ccc1C(=O)O [Repaglinide] | 1.03 | 1.06 | 1.07 | 1.02 | 0.956 | 1.01 | 1.01 | 0.981 |
| O=C(O)/C=C/c1ccc(Cn2ccnc2)cc1 [Ozagrel hydrochloride] | 1.02 | 1.02 | 0.995 | 1.01 | 1.02 | 1.05 | 1 | 1 |
| CCOC(=O)C1=C(C)NC(C)=C(C(=O)OC)C1c1cccc(Cl)c1Cl (configuration not stated) [Felodipine] | 0.987 | 1 | 1 | 0.883 | 1.01 | 1.03 | 1 | 1 |
| CC(C(=O)O)c1ccc2c(c1)Cc1cccnc1O2 (configuration not stated) [Pranoprofen] | 0.999 | 0.976 | 0.993 | 1.01 | 1.04 | 1.04 | 1.01 | 1 |
| CC(C)NCC(O)COc1ccc(COCCOC(C)C)cc1 (configuration not stated) [Bisoprolol hemifumarate] | 1.03 | 1.03 | 1.05 | 1.02 | 1.02 | 1.08 | 1.01 | 1.01 |
| COCCOC(=O)C1=C(C)NC(C)=C(C(=O)OC/C=C/c2ccccc2)C1c1cccc([N+](=O)[O-])c1 (configuration not stated) [Cilnidipine] | 1.01 | 1.01 | 1.03 | 0.976 | 0.989 | 0.98 | 1.01 | 1.01 |
| CN(N=O)C(=O)N[C@H]1C(O)O[C@H](CO)[C@@H](O)[C@@H]1O (mixture of isomers) [Streptozotocin] | 0.659 (active) | 0.0254 (active) | 0.141 (active) | 0.0388 (active) | 0.0955 (active) | 0.0778 (active) | 0.725 | 0.694 |
| COc1cc([S+](C)[O-])ccc1-c1nc2cccnc2[nH]1 (configuration not stated) [Sulmazole] | 1.02 | 1.03 | 1.04 | 1.02 | 1.07 | 1.08 | 0.999 | 0.987 |
| CC(=O)Nc1ccc(O)cc1 [Acetaminophen] | 0.992 | 0.99 | 0.997 | 0.996 | 1.02 | 1.01 | 1 | 0.998 |
| OCCOCCN1CCN(C(c2ccccc2)c2ccc(Cl)cc2)CC1 (configuration not stated) [Hydroxyzine dihydrochloride] | 0.992 | 0.875 (active) | 0.975 | 0.865 | 0.989 | 1 | 1 | 0.978 |
| CCCNC(C)C(=O)Nc1ccccc1C (configuration not stated) [Prilocaine hydrochloride] | 0.987 | 1 | 1 | 0.998 | 0.99 | 1 | 0.992 | 0.993 |
| CC[N+](C)(CC)CCOC(=O)C1c2ccccc2Oc2ccccc21 [Methantheline bromide] | 1 | 1.01 | 0.973 | 1 | 0.972 | 0.981 | 1 | 0.995 |
| CCCNC(C)(C)COC(=O)c1ccccc1 [Meprylcaine hydrochloride] | 0.996 | 1.02 | 1.01 | 1.01 | 0.984 | 1.01 | 1 | 0.995 |
| CC1(C)O[C@@H]2C[C@H]3[C@@H]4CCC5=CC(=O)CC[C@]5(C)[C@@]4(F)[C@@H](O)C[C@]3(C)[C@]2(C(=O)CCl)O1 [Halcinonide] | 1 | 1.03 | 0.99 | 1 | 0.993 | 1 | 1.02 | 0.967 |
| N[C@@H](Cc1cc(I)c(Oc2ccc(O)c(I)c2)c(I)c1)C(=O)O [Liothyronine] | 0.985 | 0.951 | 0.981 | 0.976 | 0.987 | 0.984 | 1.01 | 1 |
| COc1cc(-c2ccc(=O)[nH]n2)ccc1OC(F)F [Zardaverine] | 0.99 | 0.999 | 0.955 | 0.998 | 1 | 1.02 | 0.995 | 0.997 |
| CN(C)CCN1C(=O)c2ccccc2N(C)c2ccccc21 [Dibenzepine hydrochloride] | 0.986 | 0.972 | 0.984 | 0.977 | 0.994 | 0.979 | 0.988 | 0.992 |
| CCCc1nc(C)c2c(=O)nc(-c3cc(S(=O)(=O)N4CCN(CC)CC4)ccc3OCC)[nH]n12 [Vardenafil] | 1.01 | 1 | 1.01 | 1.01 | 1.01 | 1.01 | 0.983 | 0.984 |
| O=C(O)c1ccccc1C(=O)Nc1ccc(S(=O)(=O)Nc2nccs2)cc1 [Phthalylsulfathiazole] | 1.01 | 1.01 | 1.03 | 0.997 | 1.03 | 1.03 | 0.993 | 0.998 |
| OC(CCN1CCCCC1)(c1ccccc1)C1CC2C=CC1C2 (configuration not stated) [Biperiden hydrochloride] | 0.987 | 0.967 | 0.934 | 1 | 0.994 | 1.01 | 1.01 | 0.946 |
| COc1ccc([C@@H]2CC(=O)c3c(O)cc(O[C@@H]4O[C@H](CO[C@@H]5O[C@@H](C)[C@H](O)[C@@H](O)[C@H]5O)[C@@H](O)[C@H](O)[C@H]4O)cc3O2)cc1O [Hesperidin] | 1.03 | 1.04 | 1.07 | 1.01 | 1.03 | 1 | 1 | 1.01 |
| CC(C)/N=c1\cc2n(-c3ccc(Cl)cc3)c3ccccc3nc-2cc1Nc1ccc(Cl)cc1 [Clofazimine] | 0.99 | 0.996 | 1 | 1.03 | 0.0291 (active) | 0.0974 (active) | 0.972 | 1.02 |
| O=C(CCCCCCC(=O)Nc1ccccc1)NO [Vorinostat] | 0.994 | 1.03 | 0.996 | 1.03 | 1.01 | 1.06 | 0.997 | 1 |
| CO[C@@]1(NC(=O)CSCC#N)C(=O)N2C(C(=O)O)=C(CSc3nnnn3C)CS[C@@H]21 [Cefmetazole sodium salt] | 0.00445 (active) | 0.0256 (active) | 0.337 (active) | 0.139 (active) | 0.0391 (active) | 0.03 (active) | 0.00692 (active) | 0.00805 (active) |
| C[C@@](Cc1ccc(O)c(O)c1)(NN)C(=O)O [Carbidopa] | 0.994 | 0.948 | 0.996 | 0.972 | 0.99 | 0.993 | 1 | 1.01 |
| CCN1CCCC1CNC(=O)c1cc(S(=O)(=O)CC)c(N)cc1OC (configuration not stated) [Amisulpride] | 0.998 | 1 | 1.01 | 0.99 | 1.02 | 1.01 | 1.01 | 0.995 |
| CO[C@@H]1[C@@H](O[C@@H]2O[C@H](C)[C@@H](O[C@H]3C[C@@](C)(O)[C@@H](OC(=O)CC(C)C)[C@H](C)O3)[C@H](N(C)C)[C@H]2O)[C@@H](CC=O)C[C@@H](C)[C@@H](O)/C=C/C=C/C[C@@H](C)OC(=O)C[C@H]1OC(C)=O [Josamycin] | 0.937 (active) | 0.995 | 0.0145 (active) | 0.971 | 0.0124 (active) | 0.00854 (active) | 0.967 | 0.0649 (active) |
